# According to PubChem BioAssay (NCI):
# Compounds without any hit were thinned out: in the full panel of roughly 83,000, 20% have a hit.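 Compound tested at a single concentration for 48 hours in 96-well plates; a percent growth value below 10 was scored as active.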 A number with no mark means an inactive call. Calls of active or inactive are those of the source.
# How the values were obtained:
# Experiment in all cases: NCI-60 one-dose screen, 48 h (100 = growth as untreated, 0 = no growth, -100 = all killed)
# Settings in all cases: 10 µM unless noted
# [1] = tested on: RPMI-8226 leukemia
# [2] = tested on: OVCAR-8 ovarian
# [3] = tested on: OVCAR-5 ovarian
# [4] = tested on: OVCAR-4 ovarian
# [5] = tested on: SK-OV-3 ovarian
# [6] = tested on: IGROV1 ovarian
# [7] = tested on: OVCAR-3 ovarian
# [8] = tested on: HS 578T breast
# [9] = tested on: NCI/ADR-RES ovarian
# [10] = tested on: SR leukemia
Structure (SMILES),growth [1],growth [2],growth [3],growth [4],growth [5],growth [6],growth [7],growth [8],growth [9],growth [10] [%]
COc1ccc(Oc2nc(Nc3ccc(N4CCCCC4)nc3)ncc2NC(=O)c2cc(OC)cc(OC)c2)cc1,24.4%,57%,76.7%,56.7%,57.6%,58.3%,6.75% (active),44.6%,26.1%,–
Clc1ccc(-c2nnc(Cn3ccnc3)o2)cc1,–,–,–,102%,107%,108%,116%,95.1%,106%,94.3
O=S(=O)(NCCNc1cc(-c2c(-c3cccc(O)c3)nc3sccn23)ccn1)c1ccc(Br)cc1,38.1%,47.5%,109%,43.1%,73.7%,47.4%,60.3%,59.1%,80.4%,–
Fc1ccc(Nc2nc3nonc3nc2Nc2ccc(F)cc2)cc1,6.64% (active),8.53% (active),-16.7% (active),5.75% (active),3.75% (active),32.6%,1.97% (active),-1.86% (active),3.98% (active),–
OC(c1cccc(OCc2ccccc2)c1)c1nnc(-c2ccccc2)o1 (centres undefined),57.8%,95.9%,102%,87.1%,106%,91.7%,104%,96.9%,89.7%,–
C=CC(=O)Nc1cccc(C)c1Nc1cc(-c2cccnc2Cc2c(C)c(OC)cc(OC)c2C)ncn1,-24.1% (active),3.17% (active),57.5%,41.9%,28.7%,42.6%,0.807% (active),29.6%,35.3%,–
Cc1ccc(S(=O)(=O)Nc2sccc2-c2nc(-c3ccccc3)no2)cc1,84.2%,89.4%,85.8%,95.1%,89.1%,87.9%,92.2%,97%,99.2%,–
CCc1c(C(=O)N[C@@H]2c3cc(Cl)ccc3CC[C@@H]2O)[nH]c(C)c1C(C)=O,59.7%,71.4%,97.9%,95.9%,74.4%,59%,81.8%,77.5%,82.7%,–
O=C1N/C(=N/O)S/C1=C/c1cn(-c2ccccc2)nc1-c1ccccc1,98.8%,89.9%,109%,111%,77.6%,77.4%,93%,83.1%,99.8%,–
O=C1c2ccccc2C2(c3ccc(O)cc3)c3ccccc3Oc3cccc1c32 (centres undefined),17.8%,66.8%,30.7%,86.9%,25.7%,59.9%,11.2%,25.8%,11.1%,–
CN(C)S(=O)(=O)n1cnc([C@@H]2[C@@H]3C(=O)OC[C@@H]3C[C@]23N=CN(Cc2ccccc2)C3=O)c1,-8.51% (active),107%,96.7%,79.6%,107%,113%,105%,100%,102%,–
Clc1ccc2c(NCCCN3CCN(c4nc(-n5ccnc5)nc5ccccc45)CC3)ccnc2c1,-48.6% (active),84.2%,120%,64.9%,109%,86.5%,90.5%,85.5%,90.7%,–
CCN1CCN(c2ccc(Nc3cc(-c4cccnc4Nc4c(Cl)c(OC)cc(OC)c4Cl)ncn3)cc2)CC1,64.1%,69.2%,92.4%,48.8%,72.7%,57.4%,88.9%,51.8%,75.8%,–
Nc1c(-c2nc3ccccc3c(=O)[nH]2)nnn1-c1ccc(Cl)cc1,90.6%,56.1%,97.8%,-4.08% (active),68.5%,83%,89.2%,51.1%,56.4%,–
CO/C(=C1/NC(=O)C(Cc2ccc(O)c(Br)c2)N(C)C(=O)C(C)NC(=O)CCC/C=C(\C)CCC(C)OC1=O)c1ccccc1 (centres undefined),-57.4% (active),-14.6% (active),-2.82% (active),0.0232% (active),-42.2% (active),-80% (active),-67.5% (active),-34% (active),-0.469% (active),–
CN(C)CCCCNc1ccc(NCCCCN(C)C)c2c1C(=O)c1c(O)ccc(O)c1C2=O,53.6%,-73.1% (active),-86% (active),64%,85.6%,-84.5% (active),100%,92%,-68.8% (active),–
COc1cccc(-c2nc3sccn3c2-c2ccnc(NCCNS(=O)(=O)c3c(Cl)cccc3Cl)c2)c1,15.1%,39%,90.9%,59.7%,89.5%,57.2%,70.8%,87.8%,36.6%,–
C[C@H]1[C@H](C)CC[C@]2(C(=O)N3CCN(C)CC3)CC[C@]3(C)C(=CC[C@@H]4[C@@]5(C)C/C(=C/c6cccnc6)C(=O)C(C)(C)[C@@H]5CC[C@]43C)[C@H]12,-59.3% (active),-76.2% (active),-77.8% (active),-24.9% (active),-89.5% (active),-69.2% (active),-93.2% (active),-30.7% (active),-75.1% (active),–
COC(=O)/C(=C\c1ccc(OC)cc1)C(=O)N1c2ccccc2Sc2ccccc21,54.4%,64.4%,75.1%,89.3%,91.7%,43.6%,24.5%,56.1%,16.4%,–
CCn1nc(C#Cc2c(C)ccc3c(Nc4ccc(Cl)cc4)nccc23)c2c(N)ncnc21,2.72% (active),7.01% (active),25.1%,41.5%,-3.61% (active),12.5%,7% (active),0.71% (active),11.6%,–
COC(=O)c1ccc2oc(NC(=O)c3ccc(N4CCOCC4)c([N+](=O)[O-])c3)nc2c1,93.3%,99%,92.8%,91%,89.8%,99.9%,107%,96.9%,103%,–
COc1cc(-c2ccc(N=Nc3c(O)c(C(=O)Nc4ccccc4OC)cc4ccccc34)c(OC)c2)ccc1N=Nc1c(O)c(C(=O)Nc2ccccc2OC)cc2ccccc12,97.2%,99.3%,99.6%,98.9%,103%,88.3%,99.3%,84.8%,96.4%,–
Oc1ccccc1-c1nc2ccccn2c1NCCN1CCOCC1,93.2%,100%,91.6%,92.2%,76.5%,103%,97.3%,89.5%,104%,–
Cc1cc(N(CCCNc2ccnc3cc(Cl)ccc23)Cc2ccccn2)nc(N2CCOCC2)n1,85.2%,81.7%,95.8%,82.3%,88.5%,82.2%,97.6%,80.9%,88.6%,–
c1ccc2c(c1)ncn2-c1nc2ccccc2n2c1nc1ccccc12,81.7%,80.5%,81%,67.9%,69.2%,51.4%,89.6%,83.8%,87%,–
C=C1C(=O)O[C@H]2[C@H]1CC/C(COC(=O)NCc1ccc(Cn3c(=O)sn(CCCCl)c3=O)cc1)=C\CC[C@@]1(C)O[C@@H]21,-30.1% (active),43.7%,69.8%,15.2%,91.9%,-36.3% (active),-87.9% (active),88.2%,104%,–
Cn1cc(Nc2nccc(-c3ccc(N4CCCC4)c(C#N)c3)n2)cn1,27.1%,47.3%,88%,53.7%,18.4%,25.3%,32.1%,32.5%,42.2%,–
Cc1cc(Cl)nc(N(CCCNc2ccnc3cc(Cl)ccc23)Cc2ccccn2)n1,1.09% (active),33.8%,56%,41.4%,65%,44.1%,62.8%,78.6%,32.2%,–
CC(C)n1nc(C#Cc2cccc(O)c2)c2c(N)ncnc21,-46.9% (active),-36.4% (active),-43% (active),-15% (active),-62.6% (active),-68.8% (active),-19.6% (active),-28.8% (active),-29.2% (active),–
